From PubChem BioAssay (NCATS)
Results filed as inconclusive are left out. Where a call stands in place of a potency, no number is given. Activity calls are given as the source filed them. Calls come from the whole dose curve; as a rule, active = well fitted curve in the direction sought with a large enough effect; inconclusive = small, poorly fitted or top-dose-only effect, or another doubt; inactive = no such curve, though single readings can be large; an effect the other way counts as inactive or inconclusive.

Target: Tyrosine-protein phosphatase non-receptor type substrate 1 (Homo sapiens) + Leukocyte surface antigen CD47 (Homo sapiens) (UniProt P78324+Q08722)
Sequence (P78324 whole entry, looked up): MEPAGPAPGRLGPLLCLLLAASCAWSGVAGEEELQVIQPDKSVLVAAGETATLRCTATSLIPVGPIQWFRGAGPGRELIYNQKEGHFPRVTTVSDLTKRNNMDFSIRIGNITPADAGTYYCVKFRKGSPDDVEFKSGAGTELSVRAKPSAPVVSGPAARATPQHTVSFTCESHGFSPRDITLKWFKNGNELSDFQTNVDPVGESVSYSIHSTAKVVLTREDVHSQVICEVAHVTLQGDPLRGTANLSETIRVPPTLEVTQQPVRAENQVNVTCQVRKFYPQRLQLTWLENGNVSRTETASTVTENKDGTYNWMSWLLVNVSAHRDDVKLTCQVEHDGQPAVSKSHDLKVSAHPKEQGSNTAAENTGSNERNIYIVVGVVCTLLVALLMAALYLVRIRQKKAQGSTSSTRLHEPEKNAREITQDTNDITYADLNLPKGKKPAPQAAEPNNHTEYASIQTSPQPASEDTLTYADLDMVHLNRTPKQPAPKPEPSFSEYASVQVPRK
Sequence (Q08722 whole entry, looked up): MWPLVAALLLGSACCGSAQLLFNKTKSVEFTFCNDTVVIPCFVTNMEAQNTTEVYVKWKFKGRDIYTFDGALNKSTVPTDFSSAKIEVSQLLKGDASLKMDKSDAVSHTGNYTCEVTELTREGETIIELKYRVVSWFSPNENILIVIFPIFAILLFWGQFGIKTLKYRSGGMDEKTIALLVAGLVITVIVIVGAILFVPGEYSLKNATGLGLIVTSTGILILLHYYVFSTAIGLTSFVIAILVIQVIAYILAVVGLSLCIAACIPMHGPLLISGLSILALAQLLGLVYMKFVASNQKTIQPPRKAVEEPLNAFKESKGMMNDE
Assay: CD47-SIRPalpha protein protein interaction - Alpha assay qHTS validation (AID 1347059);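 note: bead proximity luminescence from CD47 binding SIRPalpha after compound preincubation with SIRPalpha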
Details: AlphaScreen CD47-His/biotin-SIRPalpha binding, LOPAC; series mostly up to 38.3 µM
Outline: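 Biotinylated Avi-tagged SIRPalpha (25 nM) preincubated 30 min with compound, then His-tagged CD47 (12.5 nM) added 30 min; AlphaScreen with Ni-NTA acceptor and streptavidin donor beads. PBS pH 7.4, 0.05% IGEPAL, room temperature; 7-point titrations.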

SMILES	Potency
C#CCN[C@H](C)Cc1ccccc1	inactive
NCC(O)c1cc(O)c(O)cc1F (stereo not given)	inactive
NCCc1c[nH]c2ccc(C(N)=O)cc12	inactive
C[C@@H]1O[C@@H](O[C@H]2C[C@@H](O)[C@]3(CO)[C@@H]4C(CC[C@]3(O)C2)[C@@]2(O)CC[C@H]([C@@H]3COC(=O)C3)[C@@]2(C)C[C@H]4O)[C@H](O)[C@H](O)[C@H]1O (stereo not given in full)	inactive
CC(N)Cc1c[nH]c2ccc(O)cc12 (stereo not given)	inactive
NNC(=O)c1ccc(O)cc1	inactive
C=CCN1CCC23c4c5ccc(O)c4O[C@H]2C(=O)CC[C@@]3(O)C1C5 (stereo not given in full)	inactive
NC(=O)COc1c(F)cc(SCCNS(=O)(=O)c2ccccc2)cc1F	inactive
CNc1ccc2oc(C[C@H]3O[C@@]4(CC[C@H]3C)O[C@H]([C@H](C)C(=O)c3ccc[nH]3)[C@H](C)C[C@H]4C)nc2c1C(=O)O	inactive
NNC(N)=O	inactive
c1ccc2c(c1)[I+]c1ccccc1-2	inactive
Oc1ccc2c3c1O[C@H]1c4[nH]c5ccccc5c4C[C@@]4(O)C(C2)N(CC2CC2)CCC314 (stereo not given in full)	inactive
NC(CCCCCP(=O)(O)O)C(=O)O (stereo not given)	inactive
O=C1C=CC(=O)C=C1	inactive
CCCN1CC[C@@H]2c3cc(O)ccc3CC[C@@H]21	inactive
OC1CCCCC1N1CCC(c2ccccc2)CC1 (stereo not given)	inactive
COC(=O)N1CCN(C(=O)Cc2ccc(Cl)c(Cl)c2)C(CN2CCCC2)C1 (stereo not given)	inactive
Cc1[nH]c2ccc(O)cc2c1CCN	inactive
NC(=O)c1ccc(OCC(O)CN2CC=C(c3ccc(F)cc3)CC2)cc1 (stereo not given)	inactive

SMILES	Potency
CCCN(CCC)[C@H]1CCc2c(F)ccc(O)c2C1	inactive
Cc1o[nH]c(=O)c1CC(N)C(=O)O (stereo not given)	inactive
CN(C(=O)Cc1ccc(Cl)c(Cl)c1)C(CN1CCCC1)c1cccc(OCC(=O)O)c1 (stereo not given)	inactive
Cc1cc([C@@H]2CCCN2C)on1	inactive
C[N+]1(C)CCc2cc3c(cc2[C@H]1[C@@H]1OC(=O)c2c1ccc1c2OCO1)OCO3	inactive
CCCN(CCC)C1Cc2cc(OC)c(OC)cc2C1	inactive
CCOC(=O)c1ncn2c1[C@@H]1CCCN1C(=O)c1cc(OC)ccc1-2	inactive
CCCN(CCC)CCc1ccc(O)c(O)c1	inactive
CC(N)c1cccc(Cl)c1Cl (stereo not given)	inactive
N[C@@]1(C(=O)O)CC[C@@H](C(=O)O)C1	inactive
CC12NC(Cc3ccccc31)c1ccccc12 (stereo not given)	inactive
c1ccc2c(N3CCNCC3)cccc2c1	inactive
C[N+]1(C)CCOC(O)(c2ccc(-c3ccc(C4(O)C[N+](C)(C)CCO4)cc3)cc2)C1 (stereo not given)	inactive
N=C(N)c1ccc(CS(=O)(=O)F)cc1	inactive
CC(N)Cc1c[nH]c2ccc(OCc3cccs3)cc12 (stereo not given)	inactive
O=C1CC[C@@]2(O)C3Cc4ccc(O)c5c4C2(CCN3CC2CC2)[C@H]1O5 (stereo not given in full)	inactive
CCN1C[C@@]2(COC)C3[C@@H](OC)C4[C@@H]1C3([C@@H]1C[C@]3(O)[C@H](OC(=O)c5ccccc5)[C@@H]1[C@]4(OC(C)=O)[C@@H](O)[C@@H]3OC)[C@H](OC)C[C@H]2O	inactive
CCNC(=O)[C@H]1O[C@@H](n2cnc3c(N)ncnc32)[C@H](O)[C@@H]1O	inactive
CO[C@H]1CC=C2CCN3CCC4=C(CC(=O)OC4)[C@]23C1	inactive

Target: Parathyroid hormone/parathyroid hormone-related peptide receptor (Homo sapiens) (UniProt Q03431)
Sequence (Q03431 whole entry, looked up): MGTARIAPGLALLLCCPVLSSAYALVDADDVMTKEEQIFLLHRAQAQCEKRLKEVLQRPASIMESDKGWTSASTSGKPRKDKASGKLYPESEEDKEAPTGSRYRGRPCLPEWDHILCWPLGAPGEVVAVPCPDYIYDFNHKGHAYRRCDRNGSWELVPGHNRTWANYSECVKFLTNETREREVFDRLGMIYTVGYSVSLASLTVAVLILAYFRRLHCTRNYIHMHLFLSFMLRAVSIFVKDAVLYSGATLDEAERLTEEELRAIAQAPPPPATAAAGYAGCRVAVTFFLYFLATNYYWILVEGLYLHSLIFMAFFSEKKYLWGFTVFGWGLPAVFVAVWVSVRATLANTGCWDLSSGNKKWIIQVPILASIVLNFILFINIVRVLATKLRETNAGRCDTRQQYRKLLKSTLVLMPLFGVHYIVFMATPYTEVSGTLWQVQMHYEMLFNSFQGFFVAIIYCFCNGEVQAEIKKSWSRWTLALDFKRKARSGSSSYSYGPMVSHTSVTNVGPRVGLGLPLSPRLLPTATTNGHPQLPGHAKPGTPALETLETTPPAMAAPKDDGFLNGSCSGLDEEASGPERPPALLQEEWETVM
Assay: qHTS for PTHR1 Agonists: Optimization Screen against the NCGC LOPAC library (AID 1347079);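 note: GloSensor cAMP luminescence in HEK-293 GP2 cells expressing human PTHR1 with IBMX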
Details: HEK293 GP2 PTHR1 GloSensor cAMP luminescence, 1 h; series mostly up to 57.1 µM
Outline: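 Agonist readout: GloSensor cAMP luminescence, read after 15 min at room temperature. HEK-293-derived GP2 line carries PTHR1; compounds tested as a titration for 1 hr at 37C in presence of IBMX. M-PTH (1-15) served as control.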

SMILES	Potency
C#CCN[C@H](C)Cc1ccccc1	inactive
NCCc1c[nH]c2ccc(C(N)=O)cc12	inactive
C[C@@H]1O[C@@H](O[C@H]2C[C@@H](O)[C@]3(CO)[C@@H]4C(CC[C@]3(O)C2)[C@@]2(O)CC[C@H]([C@@H]3COC(=O)C3)[C@@]2(C)C[C@H]4O)[C@H](O)[C@H](O)[C@H]1O (stereo not given in full)	inactive
CC(N)Cc1c[nH]c2ccc(O)cc12 (stereo not given)	inactive
C=CCN1CCC23c4c5ccc(O)c4O[C@H]2C(=O)CC[C@@]3(O)C1C5 (stereo not given in full)	inactive
CNc1ccc2oc(C[C@H]3O[C@@]4(CC[C@H]3C)O[C@H]([C@H](C)C(=O)c3ccc[nH]3)[C@H](C)C[C@H]4C)nc2c1C(=O)O	inactive
c1ccc2c(c1)[I+]c1ccccc1-2	inactive
Oc1ccc2c3c1O[C@H]1c4[nH]c5ccccc5c4C[C@@]4(O)C(C2)N(CC2CC2)CCC314 (stereo not given in full)	inactive
NC(CCCCCP(=O)(O)O)C(=O)O (stereo not given)	inactive
O=C1C=CC(=O)C=C1	inactive
OC1CCCCC1N1CCC(c2ccccc2)CC1 (stereo not given)	inactive
COC(=O)N1CCN(C(=O)Cc2ccc(Cl)c(Cl)c2)C(CN2CCCC2)C1 (stereo not given)	inactive
Cc1[nH]c2ccc(O)cc2c1CCN	inactive
Cc1o[nH]c(=O)c1CC(N)C(=O)O (stereo not given)	inactive
CN(C(=O)Cc1ccc(Cl)c(Cl)c1)C(CN1CCCC1)c1cccc(OCC(=O)O)c1 (stereo not given)	inactive
Cc1cc([C@@H]2CCCN2C)on1	inactive
CCOC(=O)c1ncn2c1[C@@H]1CCCN1C(=O)c1cc(OC)ccc1-2	inactive
CC(N)c1cccc(Cl)c1Cl (stereo not given)	inactive
N[C@@]1(C(=O)O)CC[C@@H](C(=O)O)C1	inactive
CC12NC(Cc3ccccc31)c1ccccc12 (stereo not given)	inactive
CC(N)Cc1c[nH]c2ccc(OCc3cccs3)cc12 (stereo not given)	inactive
O=C1CC[C@@]2(O)C3Cc4ccc(O)c5c4C2(CCN3CC2CC2)[C@H]1O5 (stereo not given in full)	inactive
